# Measured values as given in the supplement of paper PMC6555819.
# Test system: RARb homodimer (NR concentration 270 nM)
# Experiment: PBM binding z-score (relative to random genomic background probes); higher = stronger binding; sequences stand for … in GC…GCGATTGACAGCGTAGAATGAAGG
# In short: (§1)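 On custom Agilent 4×180K arrays, double-stranded probes with 34-nt variable regions carried direct-repeat seeds, single-nucleotide variants, half-site ablations or random human genomic background. Ligand-free nuclear receptor dimers were applied for 1 h, and binding was read with antibodies against each partner (one per run). Binding z-scores come from regression-normalized fluorescence, with the random background probes as reference.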
row,Sequence,PBM binding z-score
1,TCTCGGAGGACATGAAGGTCAGAGCTTTCCAGAG,3.3
2,GGAACCAGGGCAAAGTTGATAGCATCTGTCGACG,1.67
3,CGTCCAAGGTCAATGCTAGGTCAGTGAAAGCATT,4.88
4,CAAACTACGTCACCGGAAGGTCAAAGTCCGCATG,4.23
5,TCTAGCAGGCCAGATGGTCACTCAAGAGGTACGG,0.18
6,AGAATGAGGTTACCAAAGATCAGGGCAACGCTTG,1.97
7,GCTCGGAGGACAAGGTCAGAGCCTTGTCCGTAGA,2.82
8,GCTACTGGGGCAAAGCAGGTTACCATAAGGTTGG,1.16
9,TCTATTAGTTGACGGGCAACCGACGAGTCCGTTT,-0.1
10,TCACACAGGTGAAGGTAACTCAGGTACGCAGTCG,0.561
11,TCATATAGGTAAAAGGAGAAAGTCGGTGTGGTAA,-0.155
12,ATCTCTAGGGAAAAGTTCAGTGAATCCCGAGGAT,2.03
13,CGTCCACGGTCAAGGTCAGTGAAAGAGACTCGAA,3.86
14,CCTCCAAGGTCAATGCTAGGTCAGTGAAAGCATT,5.1
15,CCAGACAGGTGAGAAGGTAACACAGCCTCGATTA,1.03
16,TAGCCTAGGTCAAGGGCCAGTATACCACGCGAAC,3.4
17,CCTAGTTGGTCAGAAGGTCACACACCGGATATGA,4.46
18,CGTCAAAATTCAACTAAGGTAACGTAAAGCACGC,0.445
19,ATCTCTAGGTAAAGTTCAGTGATAGATCGATAGA,2.44
20,TCTTGTAAATCAGCAGGTTAAGAAAGCTGGCCAA,-0.0241

row,Sequence,PBM binding z-score
1,ATACCAAGGTGACCGTGAGGTCGTTGATACTAAC,2.9
2,CTACCCAGGTGAACAAGGTCGTTGATTACTATTC,1.57
3,AGAAGGAGGTTATACGTAGATCAGGGAAGAAAGT,1.26
4,CCTACTGGGCCACGCAAGGTCATTGATTCAGTGA,3.66
5,GTACCAAGGTGAATAGGTTGTTGATGAGTAGGCG,0.824
6,TCATATAGGTAATACAGGTGAAAGCCGGCATCTA,0.482
7,CCGACTGGGGCATAAGGTCACCATAAGCCAGCCC,4.32
8,TGAATGAGGTTCAAGATCAGGGAACGTGGCGTCG,0.237
9,CGTCAAAGTTCAACTAAGGAAACGTAAAGCACGC,3.66
10,AGAACGAGGGCACGCTGATTTGATAGCAGAGTAG,1.14
11,CGTCAAAGTTCAAGGTAACGTACCAGAAAGCAGC,3.97
12,TAGCCTAGGGCATGCGGGCCAGTATAGTGTCGGC,0.409
13,TCTTGTAGAGCAAAGGTTAAGAAAGCCGAAGCCT,1.17
14,CCGACTGGGGCAAGGTTACCTTAACGCACAGCCA,1.27
15,CCAGACAGGTGAGAAGGTCACTCAGCCTCGATTA,4.12
16,CCTACTGGGCCCTTCAGAGGTCATTGATCATATG,3.67
17,CCTGGTAGGTCATGGTCAGCTAATCTACAGTATG,3.07
18,CCTTACGGGACACTGACAGGTTATAGCATTTGGA,0.492
19,TCGAGTAGGTTACCAATGGGGCATTCACCTTTCT,1.29
20,ACTTACGGGTCAACGAGGTTATTGCACGCGTATA,3.55

# Test system: RARg:RXRa (NR concentration 270 nM, RXRa partner concentration 90 nM)
# Experiment: as above
# In short: as §1
row,Sequence,PBM binding z-score
1,TCTCGGAGGACATGAAGGTCAGAGCTTTCCAGAG,2.47
2,GGAACCAGGGCAAAGTTGATAGCATCTGTCGACG,1.34
3,CGTCCAAGGTCAATGCTAGGTCAGTGAAAGCATT,7.68
4,CAAACTACGTCACCGGAAGGTCAAAGTCCGCATG,4.01
5,TCTAGCAGGCCAGATGGTCACTCAAGAGGTACGG,0.0724
6,AGAATGAGGTTACCAAAGATCAGGGCAACGCTTG,2.24
7,GCTCGGAGGACAAGGTCAGAGCCTTGTCCGTAGA,3.32
8,GCTACTGGGGCAAAGCAGGTTACCATAAGGTTGG,0.343
9,TCTATTAGTTGACGGGCAACCGACGAGTCCGTTT,0.0549
10,TCACACAGGTGAAGGTAACTCAGGTACGCAGTCG,0.746
11,TCATATAGGTAAAAGGAGAAAGTCGGTGTGGTAA,0.181
12,ATCTCTAGGGAAAAGTTCAGTGAATCCCGAGGAT,1.23
13,CGTCCACGGTCAAGGTCAGTGAAAGAGACTCGAA,3.41
14,CCTCCAAGGTCAATGCTAGGTCAGTGAAAGCATT,7.37
15,CCAGACAGGTGAGAAGGTAACACAGCCTCGATTA,0.858
16,TAGCCTAGGTCAAGGGCCAGTATACCACGCGAAC,4.09
17,CCTAGTTGGTCAGAAGGTCACACACCGGATATGA,4.85
18,CGTCAAAATTCAACTAAGGTAACGTAAAGCACGC,0.33
19,ATCTCTAGGTAAAGTTCAGTGATAGATCGATAGA,2.15
20,TCTTGTAAATCAGCAGGTTAAGAAAGCTGGCCAA,-0.0885

row,Sequence,PBM binding z-score
1,ATACCAAGGTGACCGTGAGGTCGTTGATACTAAC,3.36
2,CTACCCAGGTGAACAAGGTCGTTGATTACTATTC,1.18
3,AGAAGGAGGTTATACGTAGATCAGGGAAGAAAGT,1.3
4,CCTACTGGGCCACGCAAGGTCATTGATTCAGTGA,3.09
5,GTACCAAGGTGAATAGGTTGTTGATGAGTAGGCG,1.07
6,TCATATAGGTAATACAGGTGAAAGCCGGCATCTA,0.795
7,CCGACTGGGGCATAAGGTCACCATAAGCCAGCCC,4.86
8,TGAATGAGGTTCAAGATCAGGGAACGTGGCGTCG,1.24
9,CGTCAAAGTTCAACTAAGGAAACGTAAAGCACGC,5.97
10,AGAACGAGGGCACGCTGATTTGATAGCAGAGTAG,1.65
11,CGTCAAAGTTCAAGGTAACGTACCAGAAAGCAGC,5.35
12,TAGCCTAGGGCATGCGGGCCAGTATAGTGTCGGC,0.0659
13,TCTTGTAGAGCAAAGGTTAAGAAAGCCGAAGCCT,1.43
14,CCGACTGGGGCAAGGTTACCTTAACGCACAGCCA,0.881
15,CCAGACAGGTGAGAAGGTCACTCAGCCTCGATTA,4.65
16,CCTACTGGGCCCTTCAGAGGTCATTGATCATATG,3.27
17,CCTGGTAGGTCATGGTCAGCTAATCTACAGTATG,4.23
18,CCTTACGGGACACTGACAGGTTATAGCATTTGGA,0.652
19,TCGAGTAGGTTACCAATGGGGCATTCACCTTTCT,1.38
20,ACTTACGGGTCAACGAGGTTATTGCACGCGTATA,5.66
